In PMC9911399, “Two distinct binding modes provide the RNA-binding protein RbFox with extraordinary sequence specificity”:
Residue numbers refer to the chain shown, from its start. In all, about 16,000 sequences were measured (“ka relative to ugcaugu”: median about 0.0091, highest 2% from about 0.032 on). What follows is part of a selection rich in the highest values, with near analogues and random picks from the rest.

T1: RBFOX1 RRM (Homo sapiens, UniProt Q9NWB1 109-208)
T1 sequence: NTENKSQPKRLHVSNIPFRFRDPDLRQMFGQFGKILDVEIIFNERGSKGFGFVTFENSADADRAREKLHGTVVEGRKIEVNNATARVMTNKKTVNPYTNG

B1: GAAACCA (DNA:RNA)
RNA: GGGAGACCGGAAUUCAGAUUGUCCGAAACCAUUAAAUCCCGUCGUAGCCACCA
DNA 1: CAATCTGAATTCCGGTCTCCC
DNA 2: TGGTGGCTACGACGGGATT
B2: UUUAAUU (DNA:RNA)
RNA: B1 RNA with G25U, A26U, A27U, C29A, C30U, A31U
DNA 1: CAATCTGAATTCCGGTCTCCC
DNA 2: TGGTGGCTACGACGGGATT
B3: CUGAUGU (DNA:RNA)
RNA: B1 RNA with G25C, A26U, A27G, C29U, C30G, A31U
DNA 1: CAATCTGAATTCCGGTCTCCC
DNA 2: TGGTGGCTACGACGGGATT
B4: UUGCAUC (DNA:RNA)
RNA: GGGAGACCGGAAUUCAGAUUGUCCUUGCAUCUUAAAUCCCGUCGUAGCCACCA
DNA 1: CAATCTGAATTCCGGTCTCCC
DNA 2: TGGTGGCTACGACGGGATT
B5: GUGCAUG (DNA:RNA)
RNA: B4 RNA with U25G, C31G
DNA 1: CAATCTGAATTCCGGTCTCCC
DNA 2: TGGTGGCTACGACGGGATT
B6: UUGCAUA (DNA:RNA)
RNA: B4 RNA with C31A
DNA 1: CAATCTGAATTCCGGTCTCCC
DNA 2: TGGTGGCTACGACGGGATT
B7: UUGCAAG (DNA:RNA)
RNA: B4 RNA with U30A, C31G
DNA 1: CAATCTGAATTCCGGTCTCCC
DNA 2: TGGTGGCTACGACGGGATT
B8: GUGCAUA (DNA:RNA)
RNA: B4 RNA with U25G, C31A
DNA 1: CAATCTGAATTCCGGTCTCCC
DNA 2: TGGTGGCTACGACGGGATT
B9: GUGCAUC (DNA:RNA)
RNA: B4 RNA with U25G
DNA 1: CAATCTGAATTCCGGTCTCCC
DNA 2: TGGTGGCTACGACGGGATT
B10: UUGCAAA (DNA:RNA)
RNA: B4 RNA with U30A, C31A
DNA 1: CAATCTGAATTCCGGTCTCCC
DNA 2: TGGTGGCTACGACGGGATT
B11: GUGCAAG (DNA:RNA)
RNA: B4 RNA with U25G, U30A, C31G
DNA 1: CAATCTGAATTCCGGTCTCCC
DNA 2: TGGTGGCTACGACGGGATT
B12: UUGCAUG (DNA:RNA)
RNA: B4 RNA with C31G
DNA 1: CAATCTGAATTCCGGTCTCCC
DNA 2: TGGTGGCTACGACGGGATT
B13: CCUGUAG (DNA:RNA)
RNA: GGGAGACCGGAAUUCAGAUUGUCCCCUGUAGUUAAAUCCCGUCGUAGCCACCA
DNA 1: CAATCTGAATTCCGGTCTCCC
DNA 2: TGGTGGCTACGACGGGATT
B14: UCGAGAU (DNA:RNA)
RNA: B13 RNA with C25U, U27G, G28A, U29G, G31U
DNA 1: CAATCTGAATTCCGGTCTCCC
DNA 2: TGGTGGCTACGACGGGATT
B15: UGCCACG (DNA:RNA)
RNA: B4 RNA with U26G, G27C, U30C, C31G
DNA 1: CAATCTGAATTCCGGTCTCCC
DNA 2: TGGTGGCTACGACGGGATT
B16: CUGCACG (DNA:RNA)
RNA: B4 RNA with U25C, U30C, C31G
DNA 1: CAATCTGAATTCCGGTCTCCC
DNA 2: TGGTGGCTACGACGGGATT
B17: UGCACCC (DNA:RNA)
RNA: B1 RNA with G25U, A26G, A27C, A31C
DNA 1: CAATCTGAATTCCGGTCTCCC
DNA 2: TGGTGGCTACGACGGGATT
B18: UGCACCG (DNA:RNA)
RNA: B1 RNA with G25U, A26G, A27C, A31G
DNA 1: CAATCTGAATTCCGGTCTCCC
DNA 2: TGGTGGCTACGACGGGATT
B19: CUGCACC (DNA:RNA)
RNA: B4 RNA with U25C, U30C
DNA 1: CAATCTGAATTCCGGTCTCCC
DNA 2: TGGTGGCTACGACGGGATT
B20: UGCACGU (DNA:RNA)
RNA: B1 RNA with G25U, A26G, A27C, C30G, A31U
DNA 1: CAATCTGAATTCCGGTCTCCC
DNA 2: TGGTGGCTACGACGGGATT
B21: GUAUAGC (DNA:RNA)
RNA: B4 RNA with U25G, G27A, C28U, U30G
DNA 1: CAATCTGAATTCCGGTCTCCC
DNA 2: TGGTGGCTACGACGGGATT
B22: GGGUUCG (DNA:RNA)
RNA: B13 RNA with C25G, C26G, U27G, G28U, A30C
DNA 1: CAATCTGAATTCCGGTCTCCC
DNA 2: TGGTGGCTACGACGGGATT
B23: UUCCGGG (DNA:RNA)
RNA: B4 RNA with G27C, A29G, U30G, C31G
DNA 1: CAATCTGAATTCCGGTCTCCC
DNA 2: TGGTGGCTACGACGGGATT
B24: GGGUUCU (DNA:RNA)
RNA: B1 RNA with A26G, A27G, A28U, C29U, A31U
DNA 1: CAATCTGAATTCCGGTCTCCC
DNA 2: TGGTGGCTACGACGGGATT
B25: CGGGUUC (DNA:RNA)
RNA: B13 RNA with C26G, U27G, A30U, G31C
DNA 1: CAATCTGAATTCCGGTCTCCC
DNA 2: TGGTGGCTACGACGGGATT
B26: GGGUUUC (DNA:RNA)
RNA: B4 RNA with U25G, U26G, C28U, A29U
DNA 1: CAATCTGAATTCCGGTCTCCC
DNA 2: TGGTGGCTACGACGGGATT
B27: GUGCGGG (DNA:RNA)
RNA: B4 RNA with U25G, A29G, U30G, C31G
DNA 1: CAATCTGAATTCCGGTCTCCC
DNA 2: TGGTGGCTACGACGGGATT
B28: GGGGUUC (DNA:RNA)
RNA: B4 RNA with U25G, U26G, C28G, A29U
DNA 1: CAATCTGAATTCCGGTCTCCC
DNA 2: TGGTGGCTACGACGGGATT
B29: GGGUUCC (DNA:RNA)
RNA: B1 RNA with A26G, A27G, A28U, C29U, A31C
DNA 1: CAATCTGAATTCCGGTCTCCC
DNA 2: TGGTGGCTACGACGGGATT
B30: GCGGGGG (DNA:RNA)
RNA: B13 RNA with C25G, U27G, U29G, A30G
DNA 1: CAATCTGAATTCCGGTCTCCC
DNA 2: TGGTGGCTACGACGGGATT
B31: UCGUGUC (DNA:RNA)
RNA: B4 RNA with U26C, C28U, A29G
DNA 1: CAATCTGAATTCCGGTCTCCC
DNA 2: TGGTGGCTACGACGGGATT

Molecular target: T1, RBFOX1 RRM
Test: EMSA; HiTS-Eq, 1 nM pool, 10 min; buffer printed only for the single-RNA assays: 10 mM Tris pH 7.5, 150 mM NaCl, 3.4 mM EDTA, 0.001% NP-40, 30 C
Conditions: tags: His6 N-terminal (pET28a); label: 5' 32P
In short: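 Relative association constants, normalised to the cognate motif, were derived by comparing read counts of each RNA species with those of the control reaction. The RNA sequenced was the free fraction, separated by 8% native PAGE after a 10 min equilibration in 50 µL of 1 nM 5′-radiolabelled RNA (7 randomized nucleotides) with increasing concentrations of purified wild-type or mutant RbFox RRM.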

Point of comparison: B5, binding signal 1 KA relative to UGCAUGU. Against it:
- B1 — lower, 0.00223 KA relative to UGCAUGU
- B2 — lower, 0.00658 KA relative to UGCAUGU
- B3 — lower, 0.0201 KA relative to UGCAUGU
- B4 — lower, 0.022 KA relative to UGCAUGU
- B6 — lower, 0.0139 KA relative to UGCAUGU
- B7 — lower, 0.0333 KA relative to UGCAUGU
- B8 — lower, 0.0221 KA relative to UGCAUGU
- B9 — lower, 0.0315 KA relative to UGCAUGU
- B10 — lower, 0.0109 KA relative to UGCAUGU
- B11 — lower, 0.0274 KA relative to UGCAUGU
- B12 — the same, 1 KA relative to UGCAUGU
- B13 — lower, 0.00969 KA relative to UGCAUGU
- B14 — lower, 0.00776 KA relative to UGCAUGU
- B15 — lower, 0.0198 KA relative to UGCAUGU
- B16 — lower, 0.616 KA relative to UGCAUGU
- B17 — lower, 0.0142 KA relative to UGCAUGU
- B18 — lower, 0.0145 KA relative to UGCAUGU
- B19 — lower, 0.0128 KA relative to UGCAUGU
- B20 — lower, 0.514 KA relative to UGCAUGU
- B21 — lower, 0.00925 KA relative to UGCAUGU
- B22 — lower, 0.026 KA relative to UGCAUGU
- B23 — lower, 0.00531 KA relative to UGCAUGU
- B24 — lower, 0.0166 KA relative to UGCAUGU
- B25 — lower, 0.0418 KA relative to UGCAUGU
- B26 — lower, 0.0237 KA relative to UGCAUGU
- B27 — lower, 0.0167 KA relative to UGCAUGU
- B28 — lower, 0.0437 KA relative to UGCAUGU
- B29 — lower, 0.0348 KA relative to UGCAUGU
- B30 — lower, 0.0269 KA relative to UGCAUGU
- B31 — lower, 0.0187 KA relative to UGCAUGU
